According to the supplement of paper PMC5919970:
Counter-ions that a name gives are not always drawn. Over roughly 2,000 compounds, “fractional viability relative to vehicle” has its median near 0.91; the lowest 2% begin near 0.045. Shown is part of a subset that was picked to be rich in the lowest values.

System: TYKNU
Test: fractional viability relative to vehicle; TYKNU is a high-grade serous ovarian cancer line; higher = less growth inhibition
Conditions: 72 h
Summary of the method: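 Drug treatment lasted 72 h, with cells grown at 37 °C in 5% CO2 in RPMI 1640 supplemented with 10% FBS. Beforehand, TYKNU control cells or their lentiCRISPRv2 knockout derivatives had been seeded at 500 cells per well into drug-stamped 384-well plates carrying a ~2100-compound library at 2 or 10 μM, in duplicate. Viability came from Cell Titer Glo luminescence, with averaged duplicate treatment wells normalised to duplicate control wells in the same plate position.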

[1] = 2uM, genotype: DNM1L knockout (sgDNM1L #1)
[2] = 2uM, genotype: sgCTRLA1 (non-targeting control)
[3] = 10uM, genotype: DNM1L knockout (sgDNM1L #1)
[4] = 10uM, genotype: sgCTRLA1 (non-targeting control)

Compound	fractional viability [1]	fractional viability [2]	fractional viability [3]	fractional viability [4]
O=C(NC[C@H](O)CO)c1ccncc1Nc1ccc(I)cc1F	0.333	0.318	0.212	0.205
CCCSc1nc(N[C@@H]2C[C@H]2c2ccc(F)c(F)c2)c2nnn([C@@H]3C[C@H](OCCO)[C@@H](O)[C@H]3O)c2n1 [Ticagrelor]	0.944	1.12	0.492	0.903
CCN(CC)C(=S)SSC(=S)N(CC)CC [Disulfiram]	0.456	0.291	0.0708	0.0241
CC(=O)N1c2ccc(-c3ccc(C(=O)O)cc3)cc2[C@H](Nc2ccc(Cl)cc2)C[C@@H]1C	0.281	0.395	0.237	0.208
CC(=O)Nc1ccc(C(=O)Nc2ccccc2N)cc1 [CI994 (Tacedinaline)]	0.966	0.965	0.456	0.675
Cc1cc(Nc2ccc(NC(=O)c3ccc(Nc4ccnc5ccccc45)cc3)cc2)nc(N)n1	0.0197	0.0121	0.0121	0.00969
CNCc1ccc(C)c(NC(=O)c2ccc(Nc3nc(-c4ccccc4)c4ccccc4n3)cc2)c1	0.752	1.03	0.0487	0.0706
COc1cc(OC)c2c(=O)[nH]c(-c3cc(C)c(OCCO)c(C)c3)nc2c1	1.15	1.12	0.973	1.03
CN(C)CCNC(=O)c1cccn2c(=O)c3cc4ccccc4cc3nc12	0.389	0.417	0.107	0.0609
Cc1cnc(Nc2ccc(N3CCN(C)CC3)cc2)nc1Nc1cccc(S(=O)(=O)NC(C)(C)C)c1	0.363	0.472	0.0682	0.0804
Cc1cnc(Nc2ccc(OCCN3CCCC3)cc2)nc1Nc1cccc(S(=O)(=O)NC(C)(C)C)c1	0.352	0.378	0.0362	0.0573
C=CC(=O)Nc1cccc(Nc2nc(Nc3ccc(OCCOC)cc3)ncc2F)c1	0.626	0.721	0.273	0.297
Cc1nc(Nc2cnn(C3CCNCC3)c2)nc2c1N(C)C(=O)c1cc3ccccc3cc1N2C	0.723	0.802	0.376	0.51
CCN(CC)CCOc1ccc(C(=C(Cl)c2ccccc2)c2ccccc2)cc1 [Clomifene citrate]	0.751	1.08	0.178	0.479
O=S(=O)(NCCSSCCNS(=O)(=O)c1cc(Cl)ccc1Cl)c1cc(Cl)ccc1Cl	0.891	0.899	0.197	0.43
CN1CCN(Cc2ccc(Nc3ncc(Cl)c(Nc4ccccc4S(=O)(=O)N(C)C)n3)cc2)CC1	0.22	0.229	0.234	0.18
Cc1cc(Nc2ncc(Cl)c(Nc3ccccc3S(=O)(=O)C(C)C)n2)c(OC(C)C)cc1C1CCNCC1	0.612	0.403	0.026	0.0128
O=C(O)c1cc2cccc([N+](=O)[O-])c2[nH]1	0.859	1.09	0.957	0.802
CCCCNc1ncc2c(-c3ccc(CN4CCN(C)CC4)cc3)cn([C@H]3CC[C@H](O)CC3)c2n1	0.322	0.41	0.0773	0.0599
C=CCc1cccc(/C=N/NC(=O)CN2CCN(Cc3ccccc3)CC2)c1O	0.604	0.671	0.277	0.27

Compound	fractional viability [1]	fractional viability [2]	fractional viability [3]	fractional viability [4]
Cc1[nH]nc2ccc(-c3cncc(OC[C@@H](N)Cc4ccccc4)c3)cc12	0.23	0.212	0.137	0.0399
CC[C@H]1OC(=O)C[C@@H](O)[C@H](C)[C@@H](O[C@@H]2O[C@H](C)[C@@H](O)[C@H](N(C)C)[C@H]2O)[C@@H](CCN2C[C@H](C)C[C@H](C)C2)C[C@@H](C)C(=O)/C=C/C(C)=C/[C@@H]1CO[C@@H]1O[C@H](C)[C@@H](O)[C@@H](OC)[C@H]1OC [Tilmicosin]	2.22	1.13	1.49	1.11
CC(/C=C1\SC(=S)N(CC(=O)O)C1=O)=C\c1ccccc1 [Epalrestat]	0.92	1.11	0.89	1.03
CCOC(=O)[C@H]1O[C@@H]1C(=O)N[C@@H](CC(C)C)C(=O)NCCC(C)C [Aloxistatin]	0.853	0.91	0.817	0.78
Cc1c[nH]c(/C=C2\C(=O)Nc3ccccc32)c1CCC(=O)O	0.91	0.936	0.874	0.784
CC(C)(C)NCC(O)COc1cccc2c1CCC(=O)N2 (stereo unspecified) [Carteolol HCl]	0.876	1.16	0.838	1.14
CC(C)NCC(O)COc1cccc2ccccc12 (stereo unspecified) [Propranolol HCl]	0.866	1.12	0.82	1.1
CC(C)(Cc1ccc2ccccc2c1)NC[C@@H](O)COc1cccc(Cl)c1C#N	0.854	1.1	0.585	0.0354
NCc1c[nH]c(=S)n1[C@H]1CCc2c(F)cc(F)cc2C1 [Nepicastat (SYN-117) HCl]	0.973	1.11	0.953	0.993
NC1=N[C@@](c2cccc(-c3cncnc3)c2)(c2ccnc(C(F)F)c2)c2cccc(F)c21	0.851	1.01	0.765	0.736
CCCc1cc2c(N3CCN(C4=NCC(C)(C)S4)CC3)ncnc2s1 [MI-2 (Menin-MLL Inhibitor)]	0.919	0.869	0.747	0.665
CCOC(=O)c1cnc2ccc(-c3cncc(NS(=O)(=O)c4ccccc4)c3)cn12	0.176	0.171	0.183	0.108
O=C(c1ccccc1)c1ccc2nc(NC(=O)c3csc(C4CCN(c5ncnc6ccsc56)CC4)n3)[nH]c2c1	0.749	1.15	0.481	0.328
CC(C)OC(=O)C1=CN(C(=O)c2ccc(F)c(F)c2)CC(C)(C)c2c1[nH]c1ccccc21	0.991	1.05	0.865	0.965
CCc1cccc(CC)c1NC(=O)N1Cc2[nH]nc(NC(=O)c3ccc(N4CCN(C)CC4)cc3)c2C1	0.538	0.711	0.359	0.462
CO[C@@H](C(=O)N1Cc2[nH]nc(NC(=O)c3ccc(N4CCN(C)CC4)cc3)c2C1)c1ccccc1	0.503	0.521	0.486	0.427
CN1CCN(c2ccc(C(=O)Nc3n[nH]c4ccc(Cc5cc(F)cc(F)c5)cc34)c(NC3CCOCC3)c2)CC1 [Entrectinib (RXDX-101)]	0.597	0.771	0.0511	0.0303
OCc1ccc(O[C@@H]2O[C@H](CO)[C@@H](O)[C@H](O)[C@H]2O)cc1 [Gastrodin]	0.926	1.16	0.853	1.06
COc1ccc(-c2nc3cc(C4=NNC(=O)CC4C)ccc3[nH]2)cc1 (stereo unspecified) [Pimobendan]	1.1	1.05	0.55	0.472
CN1C(C(=O)Nc2ccccn2)=C(O)c2sc(Cl)cc2S1(=O)=O [Lornoxicam]	1.04	1.22	0.894	0.996

Compound	fractional viability [1]	fractional viability [2]	fractional viability [3]	fractional viability [4]
Cc1cc(N2CCOCC2)cc2[nH]c(-c3c(NC[C@@H](O)c4cccc(Cl)c4)cc[nH]c3=O)nc12	0.488	0.845	0.35	0.472
C=C1C(=O)O[C@H]2[C@H]1CC/C(C)=C/CC[C@@]1(C)O[C@@H]21 [(-)-Parthenolide]	0.336	0.595	0.0299	0.0264
C=C1C(=O)O[C@@H]2/C=C(\C)CC/C=C(\C)CC[C@@H]12 [Costunolide]	0.946	1.05	0.226	0.249
CN(C)CCc1c[nH]c2ccc(CS(=O)(=O)N3CCCC3)cc12 [Almotriptan Malate]	1.02	1.18	0.947	1.02
CC(C)(O)CC[C@@H](O)[C@](C)(O)[C@H]1CC[C@@]2(O)C3=CC(=O)[C@@H]4C[C@@H](O)[C@@H](O)C[C@]4(C)[C@H]3CC[C@]12C [20-Hydroxyecdysone]	1.04	1.1	0.84	1.02
COc1cc(Nc2c(C#N)cnc3cc(OCCCN4CCN(C)CC4)c(OC)cc23)c(Cl)cc1Cl [Bosutinib (SKI-606)]	0.41	0.574	0.138	0.111
COc1cc2nc(N3CCCC3)nc(NCCCCCN3CCCC3)c2cc1OC	0.426	0.543	0.0312	0.0156
COc1cc(OC)c(C(=O)CCCN2CCCC2)c(OC)c1 [Buflomedil HCl]	0.912	1.1	0.825	1.03
COc1cc2c(NC3CCN(CC4CCCCC4)CC3)nc(N3CCCN(C(C)C)CC3)nc2cc1OCCCN1CCCCC1	0.657	0.723	0.0227	0.00884
COc1cc2nc(N3CCN(C(=O)C4CCCO4)CC3)nc(N)c2cc1OC (stereo unspecified) [Terazosin HCl]	1.17	1.16	1.07	0.97
COC(=O)c1ccc2c(c1)[nH]c1ncnc(NCCCN3CCCCC3)c12	0.884	1.05	0.929	0.811
COc1cc2nc(N3CCN(C(=O)C4COc5ccccc5O4)CC3)nc(N)c2cc1OC (stereo unspecified) [Doxazosin Mesylate]	1.18	1.11	1.07	0.931
COc1cc2nc(N3CCCN(C)CC3)nc(NC3CCN(Cc4ccccc4)CC3)c2cc1OC	0.474	0.548	0.0331	0.0181
c1coc(CNc2ncnc3[nH]cnc23)c1 [Kinetin]	1.01	1.01	0.361	0.431
Cc1nn(C)c2c1C(c1ccc(C(F)(F)F)cc1)C(C#N)=C(N)O2 (stereo unspecified)	0.924	1.08	0.886	0.86
OC(CN1CCN(c2cccc(Cl)c2)CC1)C(c1ccccc1)c1ccccc1 (stereo unspecified)	0.96	1.02	0.831	1.05
Cc1cc(C(O)=C2C(=O)C(=O)N(CCCN3CCOCC3)C2c2ccncc2)ccc1OCc1ccccc1 (stereo unspecified)	0.77	0.984	0.802	0.726
NC(=O)C(c1ccccc1)(c1ccccc1)[C@@H]1CCN(CCc2ccc3c(c2)CCO3)C1 [Darifenacin HBr]	0.951	1.21	0.794	0.953
C=C[C@]1(C)C[C@@H](OC(=O)CSC(C)(C)CNC(=O)[C@H](N)C(C)C)[C@]2(C)[C@H](C)CC[C@]3(CCC(=O)[C@H]32)[C@@H](C)[C@@H]1O [Valnemulin HCl]	0.403	0.236	0.385	0.238
